{"source": "the supplement of paper PMC7156485", "data": [{"tested_on": "HCC1569", "experiment": "H1.0 immunofluorescence intensity relative to DMSO (% of DMSO); higher = stronger H1.0 induction, active = 140 or more", "settings": "concentration: 10 µM; 24 h", "how_it_was_run": "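Using 384-well plates with 800 cells per well in RPMI plus 10% FBS, HCC1569 and TDF cells were exposed to compounds at 10 µM, in triplicate, for 24 h at 37 °C. Imaging of six fields per well at ×10 followed H1.0 and DAPI staining. The reported quantity, H1.0 nuclear intensity or cell number, is a median of replicates given as percent of the plate control, and HCC1569 values were smoothed for positional effects.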", "values": [{"smiles": "Cc1ccc2c(c1)C1(CCN(CCc3nc(-c4ccccc4)oc3C)CC1)OC(=O)N2", "H1.0 immunofluorescence intensity": "123 (inactive)"}, {"smiles": "C=C(C)C1C2OC(=O)C1C1(O)CC3OC34C(=O)OC2C14C", "note": "(centres undefined) [Picrotoxinin]", "H1.0 immunofluorescence intensity": "90.9 (inactive)"}, {"smiles": "COC1=CC(=O)OC(C=Cc2ccc3c(c2)OCO3)C1", "note": "(centres undefined) [Methysticin]", "H1.0 immunofluorescence intensity": "89 (inactive)"}, {"smiles": "COc1ccc2c(c1O)-c1c(OC)c(OC)cc3c1C(C2)N(C)CC3.Cl", "note": "(single isomer, unassigned; (+)) [(+)-Isocorydine hydrochloride]", "H1.0 immunofluorescence intensity": "91.4 (inactive)"}, {"smiles": "CC(N)C(O)c1ccccc1", "note": "(centres undefined) [Phenylpropanolamine]", "H1.0 immunofluorescence intensity": "99.8 (inactive)"}, {"smiles": "CC1OC(=O)C(C(C)C)NC(=O)C(C(C)C)OC(=O)C(C(C)C)NC(=O)C(C)OC(=O)C(C(C)C)NC(=O)C(C(C)C)OC(=O)C(C(C)C)NC(=O)C(C)OC(=O)C(C(C)C)NC(=O)C(C(C)C)OC(=O)C(C(C)C)NC1=O", "note": "(centres undefined) [Valinomycin]", "H1.0 immunofluorescence intensity": "174 (active)"}, {"smiles": "Cc1ncc(CNC(=O)N(CCCl)N=O)c(N)n1.Cl", "note": "[Nimustine hydrochloride]", "H1.0 immunofluorescence intensity": "94.4 (inactive)"}, {"smiles": "O=[N+]([O-])c1ncc[nH]1", "note": "[Azomycin]", "H1.0 immunofluorescence intensity": "93.7 (inactive)"}, {"smiles": "CC1CCC2C(C)C3CCC4(O)C(CC5C4CC(=O)C4CC(=O)CCC45C)C3CN2C1", "note": "(centres undefined) [Sevedindione]", "H1.0 immunofluorescence intensity": "85 (inactive)"}, {"smiles": "CNC(=O)OCC[N+](C)(C)C.[Cl-]", "note": "[Methylcarbamylcholine chloride]", "H1.0 immunofluorescence intensity": "95.8 (inactive)"}, {"smiles": "CCCN1CCOC2c3cc(O)ccc3OCC21.Cl", "note": "(stereo not drawn) [S(+)-PD 128,907 hydrochloride]", "H1.0 immunofluorescence intensity": "100 (inactive)"}, {"smiles": "CC(C)(O)C1C2OC(=O)C1C1(O)CC3OC34C(=O)OC2C14C", "note": "(centres undefined) [Picrotonin]", "H1.0 immunofluorescence intensity": "82.5 (inactive)"}, {"smiles": "CC12CCC3C(CCC4=CC(=O)CCC43C)C1CCC2=O", "note": "(centres undefined) [4-Androstene-3,17-dione]", "H1.0 immunofluorescence intensity": "90 (inactive)"}, {"smiles": "CN(C(=O)Cc1ccc(Cl)c(Cl)c1)C(CN1CCCC1)c1cccc(OCC(=O)O)c1.Cl", "note": "(centres undefined) [ICI 204,448 hydrochloride]", "H1.0 immunofluorescence intensity": "92.8 (inactive)"}, {"smiles": "Cl.O=C(N[C@H]1CN2CCC1CC2)c1c[nH]c2ccsc2c1=O", "H1.0 immunofluorescence intensity": "107 (inactive)"}, {"smiles": "CCn1cnc2c(Nc3cccc(Cl)c3)nc(NC3CCCCC3N)nc21", "note": "(centres undefined)", "H1.0 immunofluorescence intensity": "134 (inactive)"}, {"smiles": "NC(Cn1oc(=O)[nH]c1=O)C(=O)O", "note": "(centres undefined) [Quisqualic acid]", "H1.0 immunofluorescence intensity": "92.7 (inactive)"}, {"smiles": "COc1ccc(O)c(C(C)(C)C)c1", "H1.0 immunofluorescence intensity": "91.3 (inactive)"}, {"smiles": "CCC(C)C1OC2(C=CC1C)CC1CC(CC=C(C)C(OC3CC(OC)C(OC4CC(OC)C(O)C(C)O4)C(C)O3)C(C)C=CC=C3COC4C(O)C(C)=CC(C(=O)O1)C34O)O2", "note": "(centres undefined) [Abamectin]", "H1.0 immunofluorescence intensity": "103 (inactive)"}, {"smiles": "CC(C)NCC(O)c1ccc(N)c(C#N)c1", "note": "(centres undefined) [Cimaterol]", "H1.0 immunofluorescence intensity": "102 (inactive)"}, {"smiles": "CNC1CC(c2ccc(Cl)c(Cl)c2)c2ccccc21.Cl", "note": "(centres undefined) [Indatraline hydrochloride]", "H1.0 immunofluorescence intensity": "133 (inactive)"}, {"smiles": "CC(C)CC1C(=O)N2CCCC2C2(O)OC(NC(=O)C3C=C4c5cccc6[nH]c(Br)c(c56)CC4N(C)C3)(C(C)C)C(=O)N12.CS(=O)(=O)O", "note": "(single isomer, unassigned; (+)) [(+)-Bromocriptine methanesulfonate]", "H1.0 immunofluorescence intensity": "108 (inactive)"}, {"smiles": "CC1CCC2C(C)C(=O)OC3OC4(C)CCC1C32OO4", "note": "(centres undefined) [Artemesinin]", "H1.0 immunofluorescence intensity": "116 (inactive)"}, {"smiles": "Cc1sc2c(c1C)C(c1ccc(Cl)cc1)=N[C@@H](CC(N)=O)c1nnc(C)n1-2", "H1.0 immunofluorescence intensity": "220 (active)"}, {"smiles": "CCCN1CC(CSC)CC2c3cccc4[nH]cc(c34)CC21.CS(=O)(=O)O", "note": "(centres undefined) [Pergolide methanesulfonate]", "H1.0 immunofluorescence intensity": "94.4 (inactive)"}, {"smiles": "CN1Cc2c(ccc3c2OCO3)C2C(O)Cc3cc4c(cc3C21)OCO4", "note": "(single isomer, unassigned; (+)) [(+)-Chelidonine]", "H1.0 immunofluorescence intensity": "148 (active)"}, {"smiles": "CC1(CO)C(O)CCC2(C)C1CCC1CC3CC12CCC3(O)CO", "note": "(centres undefined) [Aphidicolin]", "H1.0 immunofluorescence intensity": "95.2 (inactive)"}, {"smiles": "CC(C)c1cc2c(c(O)c1O)C1(C(=O)O)CCCC(C)(C)C1CC2", "note": "(centres undefined) [Carnosic acid]", "H1.0 immunofluorescence intensity": "103 (inactive)"}, {"smiles": "Cl.Oc1ccc2c3c1OC1C(O)CCC4(O)C(C2)N(CC2CCC2)CCC314", "note": "(centres undefined) [Nalbuphine hydrochloride]", "H1.0 immunofluorescence intensity": "88.2 (inactive)"}]}]}
